In all, about 220,000 compounds went through this assay and about 830 (0.38%) were called active.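 The calls were made as follows: active = compound inhibiting the enzyme by more than half at any dose during confirmatory dose-response retesting; inconclusive = strong single-dose inhibitors picked by rank but not retested; inactive = the rest.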 Not all results are given here. Results with a measured potency or affinity are listed apart.
molecular target: Leucine aminopeptidase (Plasmodium falciparum (isolate 3D7)) (UniProt Q8IL11); assay: P. falciparum M17LAP inhibitors, primary screen, biochemical, fluorogenic H-Leu-NHMec substrate, 1536-well (AID 1619); conditions: recombinant M17LAP, H-Leu-NHMec fluorogenic kinetic assay; at 30 µM; stronger effect = higher value;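 also: plate controls were full reaction with DMSO carrier for no effect and no enzyme background for full effect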
Sequence (Q8IL11 whole entry, looked up): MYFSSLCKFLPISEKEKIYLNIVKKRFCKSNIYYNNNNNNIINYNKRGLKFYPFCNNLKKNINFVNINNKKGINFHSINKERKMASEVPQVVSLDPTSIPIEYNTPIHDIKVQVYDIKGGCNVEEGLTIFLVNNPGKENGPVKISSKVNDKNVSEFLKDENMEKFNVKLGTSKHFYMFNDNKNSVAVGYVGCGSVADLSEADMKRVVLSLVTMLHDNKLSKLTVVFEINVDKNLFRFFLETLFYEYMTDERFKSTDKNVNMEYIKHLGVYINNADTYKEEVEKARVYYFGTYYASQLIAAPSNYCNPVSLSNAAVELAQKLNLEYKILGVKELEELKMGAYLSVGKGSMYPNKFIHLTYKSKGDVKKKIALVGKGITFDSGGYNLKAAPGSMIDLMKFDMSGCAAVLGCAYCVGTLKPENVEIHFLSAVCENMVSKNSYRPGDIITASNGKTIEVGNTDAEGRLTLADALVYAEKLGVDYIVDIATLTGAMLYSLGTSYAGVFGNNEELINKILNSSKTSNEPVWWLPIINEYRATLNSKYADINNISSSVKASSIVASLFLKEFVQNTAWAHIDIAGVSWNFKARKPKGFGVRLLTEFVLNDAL

inhibition, inactive:
Cc1ccc(SCc2[nH]nc3c2C(c2ccco2)C(C#N)=C(N)O3)cc1 (stereo unspecified) 44.8%
C/C(=C\c1ccco1)C1C(C#N)=C(N)OC2=C1C(=O)CC(C)(C)C2 (stereo unspecified) 5.9%
CCCc1[nH]nc2c1C(/C(C)=C/c1ccccc1)C(C#N)=C(N)O2 (stereo unspecified) 6.81%
Cc1[nH]nc2c1C(c1ccco1)C(C#N)=C(N)O2 (stereo unspecified) 6.22%
COc1cc(C(=O)NCC(c2cccnc2)N2CCN(c3ccc(F)cc3)CC2)cc(OC)c1OC (stereo unspecified) -0.25%
COc1ccc(CNC(=O)CN(Cc2ccccc2)S(=O)(=O)c2ccc(Cl)cc2)cc1 -4.99%
O=C(c1ccc2c(c1)OCO2)C1CCCN(C(=O)C2CCOCC2)C1 (stereo unspecified) -3.38%
COCCCNC(NC(=O)c1ccc(Br)cc1)C(Cl)(Cl)Cl (stereo unspecified) 0.25%
NC(=O)[C@@H]1CC2(CC(c3cccc(NC(=O)[C@H]4CCC(=O)N4)c3)=NO2)CN1C(=O)c1ccc(Cl)cc1 (stereo partly specified) 11.6%
COc1ccccc1NC(=O)NCc1nc(-c2ccc(C(F)(F)F)cc2)no1 0.03%
COc1cc(OC)cc(C(=O)Nc2ccc([N+](=O)[O-])cn2)c1 1.24%
CN(C)c1ccc(C(=O)Nc2nnc(C3=COCCO3)o2)cc1 3.73%
C=CCOc1ccc(NC(=O)C2CC(=O)N(C(C)C)C2)cc1 (stereo unspecified) 27.3%
CCOc1ccc(NC(=O)C2CC(=O)N(C(C)C)C2)cc1 (stereo unspecified) 43.2%
CCOC(=O)c1c(C)n(C)c2ccc(OC(=O)c3ccc([N+](=O)[O-])cc3)cc12 -6.49%
CCCc1cc(=O)[nH]c(Nc2ccc(Cl)cc2)n1 1.52%
COc1ccc(Cc2nnc(Nc3ccc(Cl)cc3)[nH]c2=O)cc1 -7.25%
CC1(C(=O)O)CCC(C(=O)Nc2ccccc2)C1(C)C (stereo unspecified) 1.51%
COc1ccc(NC(=O)C2CCC(C)(C(=O)O)C2(C)C)cc1 (stereo unspecified) 14.3%
COc1cccc(NC(=O)c2ccc(NC(C)=O)cc2)c1 10.5%
COc1ccc2cc(CCNC(=O)C(C)C)c(=O)[nH]c2c1 9.03%
COc1ccc(NC(=O)CN2CCC(C)CC2)cc1 32.1%
CCCNC(=O)COC(=O)c1cc(SC)ccc1Cl 6.08%
CSc1ccc(Cl)c(C(=O)NCc2ccco2)c1 14.1%
Cc1ccc(N=Cc2cc(C)n(C3CCCC3)c2C)cc1 3.83%
O=C(Nc1cc(F)cc(F)c1)c1ccc(NCCc2ccccc2)c([N+](=O)[O-])c1 5.14%
